Results published in PubChem BioAssay (Tox21).
Where “and” joins values, the source holds several entries; their conditions need not be identical. Equal entries are not always repeated. Results filed as inconclusive are left out. A call without a number means that no potency is given here. Some compounds were tested as several samples or in several runs, with calls that do not always agree. Calls of active or inactive are those of the source. Unless noted, calls come from the whole dose curve.

Tests used:
[1] = Nuclear factor erythroid 2-related factor 2/antioxidant responsive element (Nrf2/ARE) small molecule agonists: qHTS cell viability counter screen in human keratinocytes (AID 1919968; active = well fitted curve in the direction sought with a large enough effect in the repeat runs; an effect the other way counts as inactive or inconclusive; note: nearly all actives have a fitted effect of over 55% in size)
How it was run: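 HaCaT ARE reporter line, 1,500 cells/well; 5 h settle, 37 C/5% CO2; cpd in DMSO pinned; 23 h exposure; CellTiter-Fluor, 1 h; fluorescence.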

[2] = biological target: KiSS-1 receptor (Homo sapiens) (UniProt Q969F8); test: Human kisspeptin (KISS1R) small molecule agonists, calcium flux assay in KISS1R-HEK293 cells (AID 1920064; active = well fitted curve in the direction sought with a large enough effect in the repeat runs; an effect the other way counts as inactive or inconclusive)
Sequence of KiSS-1 receptor (Homo sapiens) (Q969F8 whole entry, looked up): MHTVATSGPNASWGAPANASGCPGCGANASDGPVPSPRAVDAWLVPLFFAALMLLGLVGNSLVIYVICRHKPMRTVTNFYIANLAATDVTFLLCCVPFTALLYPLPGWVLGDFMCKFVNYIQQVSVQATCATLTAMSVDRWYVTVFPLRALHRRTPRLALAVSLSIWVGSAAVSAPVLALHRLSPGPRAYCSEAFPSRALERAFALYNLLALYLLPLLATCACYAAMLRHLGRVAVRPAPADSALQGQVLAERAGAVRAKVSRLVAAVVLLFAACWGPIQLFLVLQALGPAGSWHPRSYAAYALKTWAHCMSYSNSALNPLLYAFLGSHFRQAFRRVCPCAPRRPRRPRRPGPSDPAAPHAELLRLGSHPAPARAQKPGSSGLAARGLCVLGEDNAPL
How it was run: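 Stable human KISS1R HEK293 line; 18 h plating, 37 C/5% CO2; calcium dye 1 h 37 C; compound pin transfer; kinetic fluorescence Ex/Em 480/540, 3 min.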

[3] = G protein-coupled receptor (GPCR) small molecule agonists, calcium flux assay: HEK293 wild type cell line counter screen (AID 1920065)
How it was run: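 Kinetic fluorescence at Ex/Em 480/540, recorded every second over 3 min, served as the read-out after compound addition. Each compound was tested at 15 concentrations in triplicate on cells pre-loaded with calcium dye for 1 h.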

[4] = p53 small molecule agonists, cell-based qHTS assay with human liver microsomes (AID 1963577);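 note: p53 response element beta-lactamase reporter cells with liver microsomes plus NADPH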
How it was run: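 HLM-supplemented p53RE-bla reporter assay: 16 h compound exposure at 37 C, microsomes and NADPH each 0.5 mg/mL final, read by fluorescence intensity.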

[5] = p53 small molecule agonists, cell-based qHTS assay with rat liver microsomes (AID 1963578)
How it was run: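 Quantitative HTS of the Tox21 10K library: p53RE-bla cells, rat liver microsomes plus NADPH at 0.5 mg/mL final each, 16 h at 37 C, beta-lactamase fluorescence detection.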

[6] = p53 small molecule agonists, cell-based qHTS assay with human liver microsomes: qHTS cell viability counter screen (AID 1963579); note: nearly all actives have a fitted effect of over 45% in size
How it was run: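 Viability of p53RE-bla cells is measured as CellTiter-Glo luminescence following a 16 h, 37 C incubation with compound, liver microsomes from human donors and NADPH.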

[7] = p53 small molecule agonists, cell-based qHTS assay with rat liver microsomes: qHTS cell viability counter screen (AID 1963580); note: nearly all actives have a fitted effect of over 45% in size
How it was run: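 In HCT-116 cells carrying a p53 response element-bla reporter, compounds were metabolically activated in situ by rat liver microsomes with NADPH over 16 h. Cell ATP content then served as the cytotoxicity measure.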

[8] = p53 small molecule agonists, cell-based qHTS assay: qHTS cell viability counter screen (AID 1963581); note: nearly all actives have a fitted effect of over 45% in size
How it was run: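 HCT-116 p53RE-bla cells, 4,000/well, plated 5 h before compound pin transfer; 16 h at 37 C; bla substrate 2 h RT; then CellTiter-Glo, 30 min RT, luminescence.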

[9] = p53 small molecule agonists, cell-based qHTS assay (AID 1963582; active = well fitted activation curve with a large enough effect in the signal ratio in the repeat runs, not every such curve was filed as active; the % refers to the signal ratio)
How it was run: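 Reporter line: p53RE-bla. Pre-incubation 5 h, 37 C, 5% CO2; compound (DMSO, pin tool) 16 h, 37 C; B/G FRET substrate 2 h RT; fluorescence intensity read.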

[10] = cAMP Responsive Elements (CRE) small molecule agonists, cell-based qHTS assay (AID 1963590)
How it was run: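 HEK 293T CRE-bla, 2,000 cells/well, 18 h preincubation 37 C/5% CO2; cpds (DMSO) pinned, 3 h; LiveBLAzer B/G FRET substrate, 2 h RT.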

[11] = cAMP Responsive Elements (CRE) small molecule antagonists, cell-based qHTS assay (AID 1963591; active = well fitted inhibition curve with a large enough effect in the signal ratio in the repeat runs, not every such curve was filed as active; the % refers to the signal ratio)
How it was run: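 Beta-lactamase reporter read by FRET substrate (LiveBLAzer B/G) after 2 h at room temperature. CRE-bla HEK293T cells had received compound plus 0.25 uM (final) NKH477 for 3 h at 37 °C.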

[12] = biological target: Beta-2 adrenergic receptor (Homo sapiens) (UniProt P07550); test: Adrenergic beta2 receptor (ADRB2) small molecule antagonists, cell-based qHTS assay (AID 1963592); note: series mostly up to about 92 µM; nearly all actives have a fitted effect of over 50% in size
Sequence of Beta-2 adrenergic receptor (Homo sapiens) (P07550 whole entry, looked up): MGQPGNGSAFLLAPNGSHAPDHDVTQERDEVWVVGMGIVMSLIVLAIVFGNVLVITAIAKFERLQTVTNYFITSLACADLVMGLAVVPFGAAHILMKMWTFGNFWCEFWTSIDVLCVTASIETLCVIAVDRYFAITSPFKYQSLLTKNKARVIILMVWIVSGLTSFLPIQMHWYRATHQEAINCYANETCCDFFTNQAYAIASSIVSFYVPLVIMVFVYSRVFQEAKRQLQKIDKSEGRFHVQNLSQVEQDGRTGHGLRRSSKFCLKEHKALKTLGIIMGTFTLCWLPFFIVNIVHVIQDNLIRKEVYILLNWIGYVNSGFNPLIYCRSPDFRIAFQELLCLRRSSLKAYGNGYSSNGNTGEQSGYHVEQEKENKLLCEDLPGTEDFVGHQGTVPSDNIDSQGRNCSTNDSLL
How it was run: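 Cells (CHO, stable ADRB2 overexpression) incubated 18-20hr at 37C; compounds added from DMSO; agonist mix (1nM isoproterenol, 100uM IBMX, 25uM Ro-20-1724) added; 0.5hr RT; d2-cAMP and anti-cAMP-cryptate added; 1hr RT; 665/615 nm read.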

[13] = biological target: Beta-2 adrenergic receptor (Homo sapiens) (UniProt P07550); test: Adrenergic beta2 receptor (ADRB2) small molecule agonists, cell-based qHTS assay (AID 1963593);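 note: CHO cells stably overexpressing human ADRB2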
How it was run: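 CHO cells stably over-expressing ADRB2 were plated overnight at 37C, then dosed with compounds plus a stimulation mix containing 100uM IBMX and 25uM Ro-20-1724 for 0.5hr at room temperature. cAMP was measured by HTRF competition, 1hr.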

[14] = biological target: D(2) dopamine receptor (Homo sapiens) (UniProt P14416); test: Dopamine D2 receptor (DRD2) small molecule agonists, cell-based qHTS assay (AID 1963594); note: nearly all actives have a fitted effect of over 35% in size; note: potency is the fitted concentration of half-maximal effect
Sequence of D(2) dopamine receptor (Homo sapiens) (P14416 whole entry, looked up): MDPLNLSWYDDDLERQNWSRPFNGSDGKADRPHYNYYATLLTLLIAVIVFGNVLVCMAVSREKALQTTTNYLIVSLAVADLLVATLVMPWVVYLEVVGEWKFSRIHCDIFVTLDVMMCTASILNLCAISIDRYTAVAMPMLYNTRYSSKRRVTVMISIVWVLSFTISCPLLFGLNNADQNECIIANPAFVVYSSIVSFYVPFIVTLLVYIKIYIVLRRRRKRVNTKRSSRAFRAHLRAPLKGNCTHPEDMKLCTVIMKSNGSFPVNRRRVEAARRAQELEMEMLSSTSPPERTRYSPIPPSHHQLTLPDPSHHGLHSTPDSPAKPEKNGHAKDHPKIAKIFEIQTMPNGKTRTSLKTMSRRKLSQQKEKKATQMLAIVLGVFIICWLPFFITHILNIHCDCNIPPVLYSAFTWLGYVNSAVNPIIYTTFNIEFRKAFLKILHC
How it was run: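 HEK293 cells stably expressing DRD2 were cultured 24 h at 37 C, then given Ro20-1724 (0.1 mM final) and compounds for 10 min at room temperature. NKH477 (200nM) was then added for 30 min. cAMP was read by HTRF.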

[15] = biological target: D(2) dopamine receptor (Homo sapiens) (UniProt P14416); test: Dopamine D2 receptor (DRD2) small molecule antagonists, cell-based qHTS assay (AID 1963595; active = well fitted inhibition curve with a large enough effect in the signal ratio in the repeat runs, with a control signal flat; the % refers to the signal ratio; note: potency is the fitted concentration of half-maximal effect)
How it was run: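 Readout: HTRF cAMP, cAMP-d2 competing with cellular cAMP for anti-cAMP cryptate, read after 1 h. Cells: DRD2-HEK293. Conditions: 0.1 mM Ro20-1724, 12 nM quinpirole, 200 nM NKH477, 30 min RT.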

[16] = biological target: 5-hydroxytryptamine receptor 2A (Homo sapiens) (UniProt P28223); test: 5-hydroxytryptamine receptor 2A (HTR2A) small molecule agonists, cell-based qHTS assay (AID 1963587); note: nearly all actives have a fitted effect of over 30% in size
Sequence of 5-hydroxytryptamine receptor 2A (Homo sapiens) (P28223 whole entry, looked up): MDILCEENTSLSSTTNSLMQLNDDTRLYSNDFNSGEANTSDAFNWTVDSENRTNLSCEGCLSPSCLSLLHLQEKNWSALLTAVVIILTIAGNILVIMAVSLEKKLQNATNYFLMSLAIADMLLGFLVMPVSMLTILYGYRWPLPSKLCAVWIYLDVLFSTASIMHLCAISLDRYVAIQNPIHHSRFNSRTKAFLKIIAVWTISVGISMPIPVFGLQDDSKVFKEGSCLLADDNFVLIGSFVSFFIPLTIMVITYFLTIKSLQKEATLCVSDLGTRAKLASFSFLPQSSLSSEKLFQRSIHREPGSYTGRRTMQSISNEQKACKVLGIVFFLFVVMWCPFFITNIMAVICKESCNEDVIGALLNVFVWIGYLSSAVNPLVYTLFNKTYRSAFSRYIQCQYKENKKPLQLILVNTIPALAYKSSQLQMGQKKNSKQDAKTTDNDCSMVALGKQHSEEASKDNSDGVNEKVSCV
How it was run: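 HTR2A-CHO cells, plated 18 h at 37 C/5% CO2, dye-loaded 1 h at 37 C; compounds in DMSO added by pin tool (agonist mode). Intracellular calcium flux read as kinetic fluorescence on FDSS over 2 min at 1 s intervals.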

[17] = biological target: Muscarinic acetylcholine receptor M1 (Homo sapiens) (UniProt P11229); test: Cholinergic receptor muscarinic 1 (CHRM1) small molecule antagonists, cell-based qHTS assay (AID 1963588); note: nearly all actives have a fitted effect of over 40% in size
Sequence of Muscarinic acetylcholine receptor M1 (Homo sapiens) (P11229 whole entry, looked up): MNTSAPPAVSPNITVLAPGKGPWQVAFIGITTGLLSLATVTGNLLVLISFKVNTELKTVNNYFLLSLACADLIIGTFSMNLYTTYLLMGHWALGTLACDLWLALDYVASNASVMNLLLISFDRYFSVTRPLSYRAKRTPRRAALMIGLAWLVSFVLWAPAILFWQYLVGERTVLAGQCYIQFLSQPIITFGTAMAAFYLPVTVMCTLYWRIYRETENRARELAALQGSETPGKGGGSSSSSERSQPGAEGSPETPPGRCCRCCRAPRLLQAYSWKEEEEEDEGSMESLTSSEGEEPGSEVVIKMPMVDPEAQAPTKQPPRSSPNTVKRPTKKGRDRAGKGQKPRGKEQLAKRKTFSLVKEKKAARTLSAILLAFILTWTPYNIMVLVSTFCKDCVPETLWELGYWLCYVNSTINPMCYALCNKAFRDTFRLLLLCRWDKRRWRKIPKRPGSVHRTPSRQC
How it was run: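 CHRM1-CHO calcium-flux assay, antagonist mode. Cells were seeded 18 h, dye-loaded 1 h at 37 C and given compound for 5 min at RT, then acetylcholine was added at 50nM. FDSS fluorescence was read 3 min; 15 concentrations, three runs.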

[18] = biological target: Muscarinic acetylcholine receptor M1 (Homo sapiens) (UniProt P11229); test: Cholinergic receptor muscarinic 1 (CHRM1) small molecule agonists, cell-based qHTS assay (AID 1963589); note: nearly all actives have a fitted effect of over 35% in size
How it was run: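 Human M1 in stable CHO line; 18 h plating, 1 h dye load 37 C; cpd added (agonist mode); Ca2+ fluorescence kinetic read, 1 s intervals; 15 conc, 3 runs.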

[19] = biological target: 5-hydroxytryptamine receptor 2A (Homo sapiens) (UniProt P28223); test: 5-hydroxytryptamine receptor 2A (HTR2A) small molecule antagonists, cell-based qHTS assay (AID 1963586); note: nearly all actives have a fitted effect of over 45% in size
How it was run: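 Antagonist-mode intracellular calcium assay: DOI (4 nM) added after 5 min compound pre-incubation at room temperature to dye-loaded HTR2A-CHO cells. Fluorescence followed for 3 min, sampled every second.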

[20] = biological target: Gonadotropin-releasing hormone receptor (Homo sapiens) (UniProt P30968); test: Human gonadotropin-releasing hormone receptor (GnRHR) small molecule agonists, calcium flux assay in GnRHR-HEK293 cells (AID 1920063); note: nearly all actives have a fitted effect of over 35% in size
Sequence of Gonadotropin-releasing hormone receptor (Homo sapiens) (P30968 whole entry, looked up): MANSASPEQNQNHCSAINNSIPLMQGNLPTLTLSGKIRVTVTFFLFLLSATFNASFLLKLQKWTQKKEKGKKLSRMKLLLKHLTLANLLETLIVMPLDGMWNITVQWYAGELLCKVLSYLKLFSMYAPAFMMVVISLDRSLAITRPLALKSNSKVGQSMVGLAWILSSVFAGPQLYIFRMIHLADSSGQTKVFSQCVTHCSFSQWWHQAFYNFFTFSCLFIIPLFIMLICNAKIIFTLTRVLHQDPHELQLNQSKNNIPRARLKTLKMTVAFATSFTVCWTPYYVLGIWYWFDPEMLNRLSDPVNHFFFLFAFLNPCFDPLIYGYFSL
How it was run: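 GnRHR-HEK293, 1500 cells/well, 18 h 37 C/5% CO2; Ca dye 1 h 37 C; cpd pinned (DMSO), agonist mode; kinetic FL 480/540, 3 min, 1 s reads; 15 conc, n=3.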

Row | SMILES | Potency [1] | Potency [2] | Potency [3] | Potency [4] | Potency [5] | Potency [6] | Potency [7] | Potency [8] | Potency [9] | Potency [10] | Potency [11] | Potency [12] | Potency [13] | Potency [14] | Potency [15] | Potency [16] | Potency [17] | Potency [18] | Potency [19] | Potency [20]
1 | OC[C@@H](O)[C@@H](O)[C@H](O)[C@@H](O)CO | inactive | inactive | inactive | inactive | inactive | inactive | inactive | inactive | inactive | inactive | inactive | inactive | inactive | inactive | inactive | – | – | – | – | –
2 | CC(C)NCC(O)c1ccc(O)c(O)c1 (configuration not stated) | inactive | inactive | inactive | – | – | inactive | – | inactive | – | – | inactive | – | – | inactive | 303 nM (active) and 969 nM (active) and 596 nM (active) | – | – | – | – | –
3 | CCc1cccc(O)c1 | inactive | – | inactive | inactive | inactive | inactive | inactive | – | – | inactive | inactive | inactive | inactive | inactive | inactive | inactive | inactive | inactive | – | –
4 | Cc1ccc(C(=O)O)o1 | inactive | inactive | inactive | – | – | inactive | inactive | inactive | – | inactive | inactive | inactive | inactive | inactive | inactive | inactive | inactive | inactive | inactive | –
5 | CN1C(=O)CC[C@H]1c1cccnc1 | inactive | inactive | inactive | inactive | inactive | inactive | inactive | inactive | inactive | inactive | inactive | inactive | – | inactive | inactive | inactive | inactive | inactive | inactive | inactive
6 | COC(=O)c1ccccc1 | inactive | inactive | inactive | inactive | inactive | inactive | inactive | inactive | inactive | inactive | inactive | inactive | inactive | inactive | – | – | inactive | inactive | inactive | inactive
7 | C=C(C)C(=O)OCCCCCC | inactive | inactive | – | inactive | inactive | inactive | inactive | inactive | inactive | inactive | inactive | inactive | – | inactive | inactive | inactive | inactive | inactive | inactive | –
8 | CCCCCCCC(=O)OC | inactive | inactive | inactive | inactive | inactive | inactive | inactive | inactive | inactive | inactive | inactive | – | inactive | inactive and 61.1 µM (active) | inactive | inactive | inactive | inactive | inactive | inactive
9 | C[C@]12CC[C@@H]3c4ccc(O)cc4CC[C@H]3[C@@H]1CC[C@H]2O | inactive | inactive | inactive | inactive | inactive | inactive | inactive | inactive | – | inactive | inactive | inactive | inactive | inactive | inactive | – | – | – | – | –
10 | CCCOC(=O)c1cc(O)c(O)c(O)c1 | inactive | inactive | inactive | inactive | inactive | – | inactive | – | – | – | inactive | inactive | inactive | inactive | inactive | inactive | inactive | inactive | inactive | –
11 | CCCCCCCCCCCCCCCC(=O)O | inactive | inactive | inactive | inactive | – | inactive | – | – | inactive | inactive | inactive | inactive | inactive | inactive | inactive | inactive | inactive | inactive | inactive | –
12 | O=C1c2c(O)cccc2Cc2cccc(O)c21 | inactive | inactive | inactive | inactive | inactive | inactive | inactive | inactive | – | inactive | – | inactive | inactive | inactive | inactive | inactive | inactive | inactive | inactive | inactive
13 | COc1ccc(C(=O)c2ccccc2O)c(O)c1 | inactive | inactive | inactive | inactive | inactive | inactive | inactive | inactive | – | inactive | inactive | inactive | – | inactive | inactive | inactive | inactive | inactive | inactive | inactive
14 | CNC[C@H](O)c1cccc(O)c1 | inactive | inactive | inactive | inactive | inactive | inactive | inactive | inactive | inactive | – | inactive | inactive | – | inactive | 61.1 µM (active) and 29.8 µM (active) | inactive | inactive | inactive | inactive | inactive
15 | O=C(O)CCCC(=O)O | inactive | inactive | inactive | inactive | inactive | inactive | inactive | – | inactive | inactive | inactive | inactive | inactive | inactive | inactive | inactive | inactive | inactive | inactive | –
16 | O=c1c(O)c(-c2ccc(O)c(O)c2)oc2cc(O)cc(O)c12 | inactive | inactive | inactive | inactive | inactive | inactive | inactive | inactive | inactive | – | inactive | inactive | – | inactive | inactive | inactive | inactive | inactive | inactive | inactive
